Experimental data: PubChem BioAssay (NCI)
This is part of a sample that, as a whole, favours compounds with a hit. Of some 83,000 tested, about 20% had one in any assay.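 Each cell line was grown in a 96-well plate and treated with one concentration of compound for 48 hours. Values below 10 were considered active.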 Activity calls are given as the source filed them.

Tested on: IGROV1 ovarian
Assay: NCI-60 one-dose screen, 48 h (100 = growth as untreated, 0 = no growth, -100 = all killed)
Conditions: 10 µM
Experimental: Growth inhibition of the IGROV1 human tumor cell line is measured as a screen for anti-cancer activity. Cells are grown in 96 well plates and exposed to the test compound for 48 hours. Compounds are tested at a single concentration, which is 10^-5 M for most compounds. The reported endpoint is percent growth (GI% or GIPRCNT), where numbers from 0 - 100% represent growth inhibition, and numbers from -100% - 0 represent cell death. For example, a value of 40 represents 60% growth inhibition. A value of 0 means no net growth occurred over the course of the experiment. A value of -40 indicates 40% of cells at the beginning of the experiment died by the end of the experiment. A value of -100 means all cells are dead at the end of the experiment.
NCI-60 Human Tumor Cell Lines Screen was performed using the standard one-dose NCI protocol, which is described in more detail at https://dtp.cancer.gov/discovery_development/nci-60/default.htm.
Compounds with GIPRCNT values below 10 were considered active. Activity score was based on GIPRCNT using the following formula: […]
Score is 0 for GIPRCNT values of 100 or above, 50 for GIPRCNT values of 0, and 100 for GIPRCNT values of -100.

Row | Structure (SMILES) | growth
1 | Nc1ccn(Cc2nnc(CCC(=O)c3nc4ccccc4[nH]3)o2)c(=O)n1 | 65.3% (inactive)
2 | O=C1CCn2c1c(O)c1ccccc1c2=O | 116% (inactive)
3 | Cc1cc(CC(C)CC(C)(C)C)n(O)c(=O)c1 (stereo not given) (tested in a mixture with another compound) | 9.36% (active)
4 | Nc1nc(Cl)nc2c1ncn2C1O[C@H](CO)[C@@H](O)[C@@H]1F (stereo not given in full) | 53% (inactive)
5 | COc1ccc(-c2cc(-c3ccc(Cl)cc3)nc(SCCCC(=O)NO)n2)cc1 | 2.96% (active)
6 | COc1cc(C(=O)/C(C)=C/c2c[nH]c3ccccc23)cc(OC)c1OC | 18.8% (inactive)
7 | Cc1c(Cl)cccc1NC(=O)CCCl | 104% (inactive)
8 | CC(C)(C)OC(=O)CC(S(=O)(=O)c1ccccc1)S(=O)(=O)c1ccccc1 | 114% (inactive)
9 | COc1ccc(-c2nn(-c3cccc(Cl)c3)cc2-c2nc(N)[nH]c(=O)c2C#N)cc1 | 61% (inactive)
10 | COC(=O)C1OC1c1cc([N+](=O)[O-])ccc1OC (stereo not given) | 93% (inactive)
11 | CCOC(=O)c1cc(C(=O)c2ccc(OC)c(OC)c2)n2ccncc12 | 102% (inactive)
12 | O=C(Nc1ccc2c(O)cc(S(=O)(=O)O)cc2c1)c1ccc([N+](=O)[O-])cc1 | 102% (inactive)
13 | COc1ccc(N=Nc2cc(OC)c(OC)c(OC)c2)cc1 | 62.7% (inactive)
14 | NC1=NC(c2ccc(Cl)cc2)C2=C(N1)/C(=C/c1ccc(Cl)cc1)CCC2 (stereo not given) | 85.2% (inactive)
15 | Cc1ccc(NCCN(C)CC(C)O)c2c(=O)c3ccccc3sc12 (stereo not given) | 38.4% (inactive)
16 | Cc1ccc(NCCNCC(C)(C)O)c2c(=O)c3ccc(Cl)cc3sc12 | 29.8% (inactive)
17 | COC(=O)C1(O)NC(=C(C#N)C#N)C(C#N)=C1C(=O)c1ccc(OC)c(OC)c1 (stereo not given) | 101% (inactive)
18 | COc1ccc(-c2cc(-c3ccccc3)nc(SCCCCCCC(=O)NO)n2)cc1 | 32.2% (inactive)
19 | Cc1ccc(S(=O)(=O)N(C)CCCCCC(=O)O)cc1 | 99.4% (inactive)
20 | CC(=O)Nc1ccc2c(c1)C(=O)c1cccc(C(=O)O)c1-2 | 135% (inactive)

Row | Structure (SMILES) | growth
21 | NS(=O)(=O)c1ccc(Br)cc1 | 100% (inactive)
22 | CN(C)CCOc1cccc(-c2nc3sccn3c2-c2ccnc(S(C)(=O)=O)n2)c1 | 94.3% (inactive)
23 | O=C1/C=C/[C@@H](O)[C@@H]2C[C@@H](O)C[C@H]2/C=C/CCC[C@H](C(F)(F)F)O1 | 19.4% (inactive)
24 | C[C@@H](C[C@H](CCO)c1ccccc1)c1ccc2ccccc2c1 | -54.5% (active)
25 | NC(N)=N/N=C(\c1ccccc1)C(O)c1ccccc1 (stereo not given) | 100% (inactive)
26 | C=CCN(CC=C)C(=O)[C@H](CC)[C@@H]1CC[C@@H](C)[C@@H]([C@H](C)[C@@H](O)[C@@H](C)C(=O)[C@H](CC)C2O[C@]3(C=C[C@@H](O)[C@]4(CC[C@@](C)([C@H]5CC[C@](O)(CC)[C@H](C)O5)O4)O3)[C@H](C)C[C@@H]2C)O1 (stereo not given in full) | 10.7% (inactive)
27 | COc1cc2cc(Oc3ccc(NC(=O)c4cc(C(F)(F)F)cc(C(F)(F)F)c4)cc3)c(C)nc2cc1OC | 43.9% (inactive)
28 | C=C/C(C)=C/C[C@]1(C)[C@H](C)[C@@H](OC(=O)CCC)[C@H](O)[C@@]23C(=C[C@H](OC)C[C@@H]12)[C@@H](OC(=O)CCC)O[C@H]3OC(C)=O | -9.72% (active)
29 | COc1cc2c(cc1NC(=O)C(Cl)Cl)-c1ccc(NC(=O)C(Cl)Cl)cc1C2 | 43.1% (inactive)
30 | CC(=O)[C@H]1CC[C@]2(C)[C@@H]1CC[C@@H]1[C@@]3(C)CC(CCC#N)(CCC#N)C(=O)C(C)(C)[C@@H]3CC[C@]12C | 98.4% (inactive)
31 | CCN(CC)CCOC(=O)c1cc(OCc2ccccc2)c(OCc2ccccc2)c(OCc2ccccc2)c1 | 42.6% (inactive)
32 | COc1cc(/C=C/c2cc(/C=C/c3ccc(O)c(OC)c3)n(C(=O)Nc3ccccc3Cl)n2)ccc1O | -6.58% (active)
33 | COC(=O)c1c[nH]c2cc(OC(C)C)c(OC(C)C)cc2c1=O | 139% (inactive)
34 | O=c1[nH]c(=O)n(C2C[C@H](O)[C@@H](CO)O2)cc1C(F)(F)F (stereo not given in full) | 120% (inactive)
35 | Cn1cnc([N+](=O)[O-])c1/C=C1\Oc2ccc(Br)cc2C1=O | 87.1% (inactive)
36 | COc1cc(/C=C2\CCCC3=C2NC(N)=NC3c2cc(OC)c(OC)c(OC)c2)cc(OC)c1OC (stereo not given) | -19.4% (active)
37 | CC(C)(C)OC(=O)N1CCc2c(sc3ncnc(N/N=C/c4cccc5ccccc45)c23)C1 | 26.9% (inactive)
38 | CCN(CC)CCOc1cccc2c1C(=O)c1ccccc1C2=O | 102% (inactive)
39 | COc1ccc(C(=O)N/N=C/c2cc(C(F)(F)F)ccc2Cl)cc1 | 106% (inactive)
40 | CCOC(=O)CSc1nc(-c2cc(OC)ccc2OC)cc(-c2ccc(OC)cc2)c1C#N | 55.4% (inactive)
